Among the data in PubChem BioAssay (NCATS) are Potency and outcome values, retold here.

The target in test [1] is Thioredoxin reductase 1, cytoplasmic (Rattus norvegicus) (UniProt O89049). As to the kind of experiment: qHTS Assay for Inhibitors of Mammalian Selenoprotein Thioredoxin Reductase 1 (TrxR1) (AID 488773).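 Note: drop in NADPH fluorescence over an 8 min run after selenite addition; series mostly up to about 57 µM; nearly all actives have a fitted effect of over 40% in size.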 Particulars: Potency: inhibition. Put shortly:
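Inhibition is scored from the loss of NADPH fluorescence between first and last reads of an 8-min kinetic run. Selenite (400 uM) was the substrate, added after 15 min compound preincubation at room temperature.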
In general terms: Quantitative high-throughput screening tests each substance at several concentrations.

Test [2] has as its target M-phase phosphoprotein 8 (Homo sapiens) (UniProt Q99549). As to the kind of experiment: qHTS Validation Assay for Inhibitors for MPP8 Chromodomain Interactions with Methylated Histone Tails (AID 488949). Note: nearly all actives have a fitted effect of over 55% in size. Note: potency is the fitted concentration of half-maximal effect. Put shortly:
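AlphaScreen read-out: streptavidin donor and nickel chelate acceptor beads (final 10 ug/mL), 30 min in the dark at RT. Complex of 50 nM MPP8 and 50 nM b-H3(1-18)K9me3 peptide had been exposed to compounds for 30 min beforehand.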

For test [3], the target named is Chromobox protein homolog 1 (Homo sapiens) (UniProt P83916). As to the kind of experiment: qHTS Validation Assay for Inhibitors of HP1-beta Chromodomain Interactions with Methylated Histone Tails (AID 488953). Note: nearly all actives have a fitted effect of over 50% in size. Note: potency is the fitted concentration of half-maximal effect. Put shortly:
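AlphaScreen proximity signal from streptavidin donor and nickel chelate acceptor beads (final 10 ug/mL) after 30 min dark incubation. Compounds had 30 min at room temperature with preformed complex of 50 nM HP1-beta and 50 nM b-H3(1-18)K9me3 in PBS pH 7.4 with 0.01% Tween-20.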

The target in test [4] is Methanococcus maripaludis chaperonin (MmCpn) (UniProt Q6LX38). As to the kind of experiment: High-Throughput Screening for Modulators of Cytosolic Chaperonin Activity: MmCpn Primary Screen (AID 488978). Put shortly: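 ADP formation read by HTRF Transcreener, 665/590 nm emission after 320 nm excitation. Enzyme: archaeal chaperonin at 50 nM final; substrate ATP 30 uM final; 10 min, 37C, after 5 min compound preincubation at RT.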
Sequence of Methanococcus maripaludis chaperonin (MmCpn) (Q6LX38 1-543): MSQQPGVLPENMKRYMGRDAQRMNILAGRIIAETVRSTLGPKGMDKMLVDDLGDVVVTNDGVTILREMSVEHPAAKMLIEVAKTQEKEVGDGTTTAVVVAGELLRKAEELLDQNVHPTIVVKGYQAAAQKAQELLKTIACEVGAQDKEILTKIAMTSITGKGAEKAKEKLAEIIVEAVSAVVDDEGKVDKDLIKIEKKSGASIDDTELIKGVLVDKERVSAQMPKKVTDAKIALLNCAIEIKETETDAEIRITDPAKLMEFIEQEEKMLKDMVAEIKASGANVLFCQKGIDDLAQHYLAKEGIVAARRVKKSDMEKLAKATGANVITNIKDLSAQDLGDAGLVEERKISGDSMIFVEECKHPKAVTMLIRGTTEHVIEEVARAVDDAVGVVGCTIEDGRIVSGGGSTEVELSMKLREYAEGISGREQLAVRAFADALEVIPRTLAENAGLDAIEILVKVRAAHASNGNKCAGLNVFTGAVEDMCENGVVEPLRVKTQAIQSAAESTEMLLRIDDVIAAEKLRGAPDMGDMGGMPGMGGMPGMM

Test [5] has as its target Transient receptor potential cation channel subfamily V member 1 (Homo sapiens) (UniProt Q8NER1). As to the kind of experiment: HTS Assay for Compounds that Act as Enhancers of the Vanilloid Receptor 1 (AID 488979). Put shortly: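 TRPV1 cells loaded with Fluo-8 calcium dye; compound added and Ca2+ signal (ex 480/em 520 nm) followed 3 min, then capsaicin at EC20 added and read 2 more min to detect enhancement.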

Test [6] deals with Thyrotropin receptor (Homo sapiens) (UniProt P16473). As to the kind of experiment: qHTS Assay for Antagonists of the Thyroid Stimulating Hormone Receptor (AID 488980). Note: series mostly up to about 58 µM. Put shortly:
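TSHR-HEK293 cells; 70 uM RO 20-1724 PDE inhibitor; compound + EC80 TSH (4 nM final); anti-cAMP cryptate antibody/cAMP-d2 in lysis buffer, 30 min RT; HTRF 665/620 nm read.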

For test [7], the target named is D(1A) dopamine receptor (Homo sapiens) (UniProt P21728). As to the kind of experiment: HTS Assay for Allosteric Agonists of the Human D1 Dopamine Receptor: Primary Screen for Agonists (AID 488981). Note: potency is the fitted concentration of half-maximal effect. Put shortly:
(§1)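 Tetracycline-induced HEK293 Trex D1 cells with forced coupling to calcium, loaded with no-wash calcium dye; kinetic fluorescence read 180 s after compound addition for agonism, then a further 180 s after an EC20 dopamine challenge for potentiation.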

For test [8] the target is unchanged. As to the kind of experiment: HTS Assay for Allosteric Agonists of the Human D1 Dopamine Receptor: Primary Screen for Potentiators (AID 488982). Note: potency is the fitted concentration of half-maximal effect. Put shortly:
as §1

Test [9] shares this target. As to the kind of experiment: HTS Assay for Allosteric Agonists of the Human D1 Dopamine Receptor: Primary Screen for Antagonists (AID 488983).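 Note: calcium flux response to an EC80 dopamine challenge measured with no-wash dye; nearly all actives have a fitted effect of over 65% in size.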 Note: potency is the fitted concentration of half-maximal effect. Put shortly: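 Calcium-flux read-out in inducible HEK293 T-REx cells expressing D1, dye-loaded 30–90 min at room temperature. Kinetic reads: 180 s after compound (agonist phase), then 180 s after an EC80 dopamine challenge.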

For test [10], the target named is Flap endonuclease 1 (Homo sapiens) (UniProt P39748). As to the kind of experiment: qHTS Validation Assay for the Inhibitors of Human Flap endonuclease 1 (FEN1) (AID 488816). Note: potency is the fitted concentration of half-maximal effect. Put shortly:
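Enzyme reagent 10 nM; cpds pinned; 15 min RT preinc.; substrate 50 nM final; reads t=0 and 15 min; no-enzyme buffer wells as neg. control; normalized data, 4-parameter Hill fit.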

Results filed as inconclusive are left out. Activity calls are given as the source filed them. Calls come from the whole dose curve; as a rule, active = well fitted curve in the direction sought with a large enough effect; inconclusive = small, poorly fitted or top-dose-only effect, or another doubt; inactive = no such curve, though single readings can be large; an effect the other way counts as inactive or inconclusive.

Sequence of Flap endonuclease 1 (Homo sapiens) (P39748 whole entry, looked up): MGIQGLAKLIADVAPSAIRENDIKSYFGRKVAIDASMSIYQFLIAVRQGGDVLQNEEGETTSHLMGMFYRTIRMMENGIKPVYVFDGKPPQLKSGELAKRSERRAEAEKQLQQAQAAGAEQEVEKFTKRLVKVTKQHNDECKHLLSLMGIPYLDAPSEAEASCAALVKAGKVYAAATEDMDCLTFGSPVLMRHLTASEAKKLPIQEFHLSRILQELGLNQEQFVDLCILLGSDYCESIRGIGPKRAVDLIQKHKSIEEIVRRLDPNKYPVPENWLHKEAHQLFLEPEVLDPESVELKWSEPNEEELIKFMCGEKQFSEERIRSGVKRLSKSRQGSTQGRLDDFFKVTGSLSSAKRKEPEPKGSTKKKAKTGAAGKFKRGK
Sequence of Transient receptor potential cation channel subfamily V member 1 (Homo sapiens) (Q8NER1 whole entry, looked up): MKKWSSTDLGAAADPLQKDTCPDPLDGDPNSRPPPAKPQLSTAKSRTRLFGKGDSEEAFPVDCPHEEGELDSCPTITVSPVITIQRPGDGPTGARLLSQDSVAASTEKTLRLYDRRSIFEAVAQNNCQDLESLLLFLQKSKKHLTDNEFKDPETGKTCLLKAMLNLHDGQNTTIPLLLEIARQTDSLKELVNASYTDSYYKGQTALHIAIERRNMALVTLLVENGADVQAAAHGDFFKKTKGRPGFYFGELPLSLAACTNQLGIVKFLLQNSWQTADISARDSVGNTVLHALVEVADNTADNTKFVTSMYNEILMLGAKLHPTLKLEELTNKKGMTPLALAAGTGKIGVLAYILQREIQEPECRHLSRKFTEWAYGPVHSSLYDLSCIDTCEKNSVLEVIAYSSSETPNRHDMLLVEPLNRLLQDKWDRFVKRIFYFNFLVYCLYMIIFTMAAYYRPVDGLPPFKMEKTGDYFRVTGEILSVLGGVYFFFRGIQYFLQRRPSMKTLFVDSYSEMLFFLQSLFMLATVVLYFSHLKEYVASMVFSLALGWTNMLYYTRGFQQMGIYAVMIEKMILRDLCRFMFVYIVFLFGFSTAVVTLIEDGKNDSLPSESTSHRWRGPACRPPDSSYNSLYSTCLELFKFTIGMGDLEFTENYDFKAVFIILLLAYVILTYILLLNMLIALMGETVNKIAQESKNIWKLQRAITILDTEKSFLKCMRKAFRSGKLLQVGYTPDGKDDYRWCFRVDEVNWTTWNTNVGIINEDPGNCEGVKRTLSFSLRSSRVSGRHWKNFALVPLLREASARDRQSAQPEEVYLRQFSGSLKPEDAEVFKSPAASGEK
Sequence of Thyrotropin receptor (Homo sapiens) (P16473 whole entry, looked up): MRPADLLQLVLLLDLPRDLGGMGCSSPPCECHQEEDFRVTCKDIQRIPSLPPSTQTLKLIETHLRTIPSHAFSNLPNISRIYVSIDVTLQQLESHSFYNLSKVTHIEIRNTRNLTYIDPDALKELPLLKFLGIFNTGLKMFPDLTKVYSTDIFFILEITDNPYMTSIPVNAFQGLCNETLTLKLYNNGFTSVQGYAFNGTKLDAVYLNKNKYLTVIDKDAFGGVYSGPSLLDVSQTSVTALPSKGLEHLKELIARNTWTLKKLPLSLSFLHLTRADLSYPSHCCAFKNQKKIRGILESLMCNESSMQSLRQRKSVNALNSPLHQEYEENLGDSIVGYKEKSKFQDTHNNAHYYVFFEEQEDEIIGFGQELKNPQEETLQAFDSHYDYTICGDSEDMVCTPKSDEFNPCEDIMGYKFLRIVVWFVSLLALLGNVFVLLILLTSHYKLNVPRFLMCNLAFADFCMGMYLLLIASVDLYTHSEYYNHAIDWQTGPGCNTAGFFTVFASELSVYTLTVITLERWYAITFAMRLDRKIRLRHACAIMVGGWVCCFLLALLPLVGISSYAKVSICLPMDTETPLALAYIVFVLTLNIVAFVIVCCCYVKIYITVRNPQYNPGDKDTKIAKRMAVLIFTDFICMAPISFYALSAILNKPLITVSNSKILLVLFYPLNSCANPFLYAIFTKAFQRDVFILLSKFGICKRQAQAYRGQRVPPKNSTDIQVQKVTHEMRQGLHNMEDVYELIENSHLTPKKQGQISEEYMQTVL
Sequence of M-phase phosphoprotein 8 (Homo sapiens) (Q99549 whole entry, looked up): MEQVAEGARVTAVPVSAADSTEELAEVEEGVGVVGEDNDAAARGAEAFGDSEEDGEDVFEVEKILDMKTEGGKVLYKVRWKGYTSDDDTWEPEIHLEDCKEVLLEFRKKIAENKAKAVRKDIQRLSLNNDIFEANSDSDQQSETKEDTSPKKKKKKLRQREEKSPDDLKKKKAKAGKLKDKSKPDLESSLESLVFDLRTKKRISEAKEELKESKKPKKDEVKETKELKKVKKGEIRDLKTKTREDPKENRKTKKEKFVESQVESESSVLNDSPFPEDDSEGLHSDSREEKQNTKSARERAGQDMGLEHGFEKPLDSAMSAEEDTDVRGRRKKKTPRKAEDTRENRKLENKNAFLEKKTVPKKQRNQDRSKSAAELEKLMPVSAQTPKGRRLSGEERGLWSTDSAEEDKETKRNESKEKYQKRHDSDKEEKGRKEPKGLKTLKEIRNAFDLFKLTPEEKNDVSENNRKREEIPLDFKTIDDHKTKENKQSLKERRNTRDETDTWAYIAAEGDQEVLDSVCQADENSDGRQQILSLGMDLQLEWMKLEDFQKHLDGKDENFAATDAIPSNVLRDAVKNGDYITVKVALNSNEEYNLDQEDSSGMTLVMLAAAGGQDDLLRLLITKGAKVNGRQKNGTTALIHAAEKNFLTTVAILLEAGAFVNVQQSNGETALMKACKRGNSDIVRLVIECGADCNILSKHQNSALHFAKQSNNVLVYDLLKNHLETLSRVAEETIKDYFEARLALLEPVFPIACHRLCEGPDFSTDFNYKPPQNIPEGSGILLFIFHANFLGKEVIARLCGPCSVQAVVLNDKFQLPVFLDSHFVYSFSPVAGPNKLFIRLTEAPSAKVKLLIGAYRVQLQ
Sequence of D(1A) dopamine receptor (Homo sapiens) (P21728 whole entry, looked up): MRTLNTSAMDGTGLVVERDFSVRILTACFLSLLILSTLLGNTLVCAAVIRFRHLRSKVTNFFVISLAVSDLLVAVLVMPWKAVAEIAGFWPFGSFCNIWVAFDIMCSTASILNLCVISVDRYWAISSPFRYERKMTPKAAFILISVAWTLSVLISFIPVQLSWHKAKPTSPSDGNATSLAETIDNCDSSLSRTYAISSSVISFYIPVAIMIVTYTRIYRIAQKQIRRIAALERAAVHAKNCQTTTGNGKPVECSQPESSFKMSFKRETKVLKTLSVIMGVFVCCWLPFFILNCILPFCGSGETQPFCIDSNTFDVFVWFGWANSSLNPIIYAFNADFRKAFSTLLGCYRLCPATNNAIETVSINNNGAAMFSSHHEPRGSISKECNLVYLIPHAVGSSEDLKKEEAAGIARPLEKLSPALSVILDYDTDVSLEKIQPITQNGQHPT
Sequence of Thioredoxin reductase 1, cytoplasmic (Rattus norvegicus) (O89049 whole entry, looked up): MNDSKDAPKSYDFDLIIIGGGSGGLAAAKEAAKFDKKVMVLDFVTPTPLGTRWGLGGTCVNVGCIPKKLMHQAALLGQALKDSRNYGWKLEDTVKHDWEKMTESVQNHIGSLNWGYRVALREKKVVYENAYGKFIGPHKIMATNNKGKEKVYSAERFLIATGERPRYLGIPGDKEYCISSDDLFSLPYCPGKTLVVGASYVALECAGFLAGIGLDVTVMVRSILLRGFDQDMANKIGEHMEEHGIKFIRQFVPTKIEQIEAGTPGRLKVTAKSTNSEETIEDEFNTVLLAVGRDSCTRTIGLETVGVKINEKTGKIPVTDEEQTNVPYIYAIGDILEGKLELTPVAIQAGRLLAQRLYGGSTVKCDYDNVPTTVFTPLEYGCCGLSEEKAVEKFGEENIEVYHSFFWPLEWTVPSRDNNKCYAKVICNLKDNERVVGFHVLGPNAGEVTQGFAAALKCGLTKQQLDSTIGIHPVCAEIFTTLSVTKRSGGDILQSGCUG
Sequence of Chromobox protein homolog 1 (Homo sapiens) (P83916 whole entry, looked up): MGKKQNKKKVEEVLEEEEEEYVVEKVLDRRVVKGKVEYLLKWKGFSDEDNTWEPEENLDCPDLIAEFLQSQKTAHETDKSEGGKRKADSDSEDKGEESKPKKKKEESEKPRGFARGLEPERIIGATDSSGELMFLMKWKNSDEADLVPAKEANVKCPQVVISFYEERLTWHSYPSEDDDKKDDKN

Consider `C[C@]12CCC(=O)C=C1CC[C@@H]1[C@@H]2CC[C@@]2(C)[C@H]1CC[C@]2(O)C(=O)CO`, for which the Potency result in test [1], in test [2], in test [3], in [7], in test [8] and in [9] was “inactive” in each case. Moreover, the outcome in [4], in [5] and in [6] was inactive.
Consider `CN(C)CCCN1c2ccccc2Sc2ccc(C(F)(F)F)cc21`, for which the Potency entry in test [1], in test [2], in test [7] and in [8] was “inactive” each time. Also, the outcome in [4] and in test [6] was inactive. Also, the Potency in test [9] is 1.26 µM (active).
As for `CN(C)C(=O)Oc1ccc[n+](C)c1`, the Potency result in test [1], in test [10], in test [7], in [8] and in test [9] was “inactive” each time. Moreover, the call in test [4] and in test [5] was inactive.
Turning to `COCCCC/C(=N\OCCN)c1ccc(C(F)(F)F)cc1`, the Potency result in test [1], in test [2], in [3], in test [8] and in test [9] was “inactive” throughout. The result in [4] was inactive.
For the molecule `COC(=O)[C@@H](N)Cc1ccc(O)c(O)c1`, the Potency result in [10], in test [2], in [3], in [7], in [8] and in test [9] was “inactive” each time. In addition, the molecule was classed as inactive in [4] and in test [5].
For the molecule `Cc1scc2c1N(C(=O)CN1CCN(C)CC1)c1ccccc1NC2=O`, the Potency entry in test [2], in test [7] and in test [9] was “inactive” in each case. In addition, the outcome in test [4], in test [5] and in test [6] was inactive.
`CC(C)NCC(O)c1cc(O)cc(O)c1` (stereo not drawn): the Potency entry in test [1], in test [2], in test [3], in test [7], in test [8] and in test [9] was “inactive” in each case. Besides, the molecule was called inactive in test [4], in test [5] and in test [6].
Consider `CCn1nc(C(=O)O)c(=O)c2cc3c(cc21)OCO3`, for which the Potency result in test [2], in test [3], in test [7], in test [8] and in test [9] was “inactive” in each case. The call in test [4] and in [5] was inactive.
Regarding `CC(=O)OCC1=C(C(=O)O)N2C(=O)[C@@H](NC(=O)Cc3cccs3)[C@H]2SC1`, the Potency result in test [2], in test [3], in [7], in test [8] and in test [9] was “inactive” each time. Besides, the outcome in test [4], in [5] and in test [6] was inactive.
For `O=C(CCCN1CCC(O)(c2cccc(C(F)(F)F)c2)CC1)c1ccc(F)cc1`, the Potency result in test [1], in test [2], in [3] and in [8] was “inactive” each time. For the same molecule, the molecule was classed as inactive in test [4] and in [5].
With `CN=C(NC#N)NCCSCc1nc[nH]c1C`, the Potency result in test [1], in test [10], in [3], in test [7], in test [8] and in [9] was “inactive” each time. The call in test [4] and in [5] was inactive.
Take `c1cnc(N2CCN(Cc3ccc4c(c3)OCO4)CC2)nc1`: the Potency result in test [1], in [2], in [3], in test [7], in test [8] and in test [9] was “inactive” in each case. In addition, the outcome in test [4], in test [5] and in test [6] was inactive.
As to `COc1cc(Cc2cnc(N)nc2N)cc(OC)c1OC`, the Potency result in test [1], in test [7], in [8] and in test [9] was “inactive” throughout. The molecule was called inactive in [4], in test [5] and in [6].
`COC(=O)C1=C(C)NC(C)=C(C(=O)OC(C)(C)CN(C)CCC(c2ccccc2)c2ccccc2)C1c1cccc([N+](=O)[O-])c1` (stereo not drawn): the Potency entry in [1], in test [10], in test [7], in test [8] and in [9] was “inactive” each time. The Potency in test [3] is 25.1 µM (active). Moreover, in [4], the call was inactive.
With `CN(C)[C@@H]1C(=O)C(C(N)=O)=C(O)[C@@]2(O)C(=O)C3=C(O)c4c(O)ccc(Cl)c4[C@@H](O)[C@H]3C[C@@H]12`, the Potency in test [10] is 29.9 µM (active). The molecule was called inactive in test [4]. Besides, the Potency result in [7], in [8] and in [9] was “inactive” in each case.
As for `CN1C[C@H](C(=O)N[C@]2(C)O[C@@]3(O)[C@@H]4CCCN4C(=O)[C@H](Cc4ccccc4)N3C2=O)C[C@@H]2c3cccc4[nH]cc(c34)C[C@H]21`, the Potency entry in [1], in test [10] and in test [7] was “inactive” each time. In test [4], the molecule was classed as inactive.
With `CC(=O)[C@]1(O)Cc2c(O)c3c(c(O)c2[C@@H](O[C@H]2C[C@H](N)[C@H](O)[C@H](C)O2)C1)C(=O)c1ccccc1C3=O`, the Potency in test [10] was 26.7 µM (active); in [2] it was 28.2 µM (active); in test [3] it was 39.8 µM (active); in test [7], 11.2 µM (active); in [8], 2.91 µM (active). Further, the molecule was classed as inactive in test [4] and in [6].
As for `CN/C(=C\[N+](=O)[O-])NCCSCc1ccc(CN(C)C)o1`, the Potency result in test [1], in test [7], in test [8] and in [9] was “inactive” throughout. In addition, the molecule was called inactive in [4], in [5] and in test [6].
In the case of `CNCCCN1c2ccccc2CCc2ccccc21`, the Potency entry in test [1], in test [7] and in test [8] was “inactive” each time. Besides, the result in [4] and in test [6] was inactive.
With `C[C@H](CS)C(=O)N1CCC[C@H]1C(=O)O`, the Potency result in [2], in test [7], in test [8] and in test [9] was “inactive” in each case. In addition, the result in test [4] was inactive.
`Brc1c(NC2=NCCN2)ccc2nccnc12`: the Potency result in test [2], in [7], in [8] and in test [9] was “inactive” throughout. The outcome in [4] and in [6] was inactive.
